Results on 87 compounds are retold here after PubChem BioAssay AID588492 (Sanford-Burnham Center for Chemical Genomics, 2011).

Out of some 360,000 compounds screened, about 2,300 (0.64%) were called active.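 Rule for the calls: active = compounds giving at least 50% protection of heart cells from peroxide-induced death in the single-dose screen, raw or plate-pattern-corrected value; inactive = the rest.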 Many of the other results were omitted from the sample, so actives are more common in it than they were.

This assay can be described thus: cardioprotection against H2O2-induced cell death, primary screen, uHTS, H9c2 cells, ATPLite luminescence (AID 588492).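 Note: 0% = DMSO wells with peroxide and 100% = DMSO wells without peroxide.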 As to conditions: H9c2 cardiomyocytes, H2O2 injury protection, 2 h, at 20 µM, hits give high values.
Regarding `CCC1(CC)NC(=O)N(CC(=O)OCC(=O)Nc2ccc(C(F)(F)F)cc2)C1=O`, the protection from H2O2 cell death was 4.8% (inactive).

`Cn1cccc1C(=O)NC(=O)COC(=O)Cc1coc2ccc3ccccc3c12`: the protection from H2O2 cell death was -3.6% (inactive). Consider `O=C(CNC(=O)c1ccc(Cl)cc1Cl)NCC(=O)Nc1ccccc1N1CCOCC1`, for which the protection from H2O2 cell death is -2.6% (inactive). With `CCOC(=O)c1ccc(N/C(=N/S(=O)(=O)c2ccccc2)c2ccccc2)cc1` the figure was 1.3% (inactive). On to `CCOC(=O)Cc1csc(NC(=O)COc2ccc3c(C)cc(=O)oc3c2)n1`, for which the protection from H2O2 cell death is 71.2% (active).

For the compound `COC(=O)c1ccc2nc(-c3ccc(Cl)cc3)c(Cc3cccc(F)c3)n2c1`, the protection from H2O2 cell death is -2.7% (inactive).

In the case of `O=C(Nc1nnc([C@H]2C[C@H](O)[C@@H](CO)O2)s1)c1cccc(Cl)c1`, the protection from H2O2 cell death is 3% (inactive).

With `O=C(Nc1cccc2cccnc12)c1ccc2sc([C@H]3C[C@H](O)[C@@H](CO)O3)nc2c1`, the protection from H2O2 cell death was 76.9% (active).

In the case of `COc1ccc(CC(N)c2csc(NC(=O)Cc3ccccc3)n2)cc1` (configuration not stated), the protection from H2O2 cell death is 10.4% (inactive).

For the compound `CCOC(=O)c1[nH]cnc1C(=O)NC1CCCCC1`, the protection from H2O2 cell death is 5.2% (inactive).

For the compound `COc1ccc(-c2ccc(Nc3ccc(S(=O)(=O)N4CCCC4)cc3)nn2)cc1OC`, the protection from H2O2 cell death was 58.5% (active). For the compound `CSCCC(c1nnnn1Cc1ccccc1)N1CCN(C/C=C/c2ccccc2)CC1` (configuration not stated), the protection from H2O2 cell death is -2% (inactive). With `CCN(CC(=O)NC(=O)NCc1ccccc1)Cc1nc2ccccc2c(=O)[nH]1` the figure was 7.1% (inactive); with `O=C(NC(=O)N1CCSCC1)c1c(Cl)cccc1Cl`, 4.6% (inactive). The figure for `C[C@@H]1CC[C@]2(O[C@@H](CCO)C[C@H](O)[C@H]2O)O1` is -5.8% (inactive).

As for `COc1ccc2[nH]c(=O)c(CN(Cc3cccnc3)S(=O)(=O)c3ccccc3F)cc2c1`, the protection from H2O2 cell death was 60.7% (active). Regarding `CCC1(CC)NC(=O)N(CC(=O)OCC(=O)c2cc(C)c(C)cc2C)C1=O`, the protection from H2O2 cell death was 4.7% (inactive). The figure for `Cc1cc(C)c(S(=O)(=O)c2ccc(F)cc2C)c(=O)[nH]1` is 11.1% (inactive). As for `CC(=O)NC(c1cccc(F)c1)c1nc(-c2cccc(F)c2)cs1` (configuration not stated), the protection from H2O2 cell death is -2.7% (inactive). `Cc1ccc(S(=O)(=O)Oc2ccc(/C=N/NC(=O)c3ccncc3)cc2)cc1`: the protection from H2O2 cell death is 2.7% (inactive).

For `CCNC(=O)C1(C)CCCN(Cc2noc(-c3ccccc3OC)n2)C1` (configuration not stated), the protection from H2O2 cell death is -1.9% (inactive). The figure for `COc1ccc(CNC(=O)/C(C#N)=C/c2cccc(OC)c2OC)cc1` is 1.5% (inactive); for `O=C(NN=Cc1ccccc1O)C(=O)NN=Cc1ccccc1O` it is 53.6% (active); for `COc1ccccc1OCC(=O)Nc1ccccc1C(=O)NC1CC1` it is 4.6% (inactive). The figure for `O=C1NC[C@@H](c2ccccc2)OC(=O)[C@H](Cc2ccc(F)cc2)CC/C=C/C[C@H]1CC(=O)N(CCO)Cc1ccccc1` is 61.8% (active); for `COCCNc1ccc(-c2n[nH]c(=O)c3ccccc23)cc1[N+](=O)[O-]` it is 40.1% (inactive); for `O=C(c1ccc(N2CCOCC2)c([N+](=O)[O-])c1)N1CCN(S(=O)(=O)c2cccs2)CC1` it is -4.8% (inactive).

Turning to `O=C(COC(=O)Cn1[nH]c(=O)c2ccccc2c1=O)Nc1ncc(Cl)cc1Cl`, the protection from H2O2 cell death is 79.9% (active). With `Cc1cccc(C)c1NC(=O)CNC(=O)c1ccc2c(c1)OCCO2` the figure was 0.8% (inactive).

For `Cc1ccc(C)c(NC(=O)CSc2nc3c(oc4ccccc43)c(=O)n2-c2ccccc2)c1`, the protection from H2O2 cell death is -6.4% (inactive). The figure for `O=S(=O)(Nc1ccc2ccccc2c1)N1CCCCC1` is -4% (inactive); for `NC(=O)c1cc(-c2cccnc2)nc2ccc(Br)cc12` it is 0.3% (inactive).

For the compound `CN(C(=O)c1ccccn1)c1nnc(-c2ccccn2)s1`, the protection from H2O2 cell death is -5.5% (inactive). `Cc1ccc2sc(NNC(=O)c3ccc4c(c3)OCCO4)nc2c1C`: the protection from H2O2 cell death was 81.8% (active). As for `Cc1ccc2cc(/C=N/NC(=O)[C@@H]3CCCN3)c(Cl)nc2c1`, the protection from H2O2 cell death is 14% (inactive). With `CC(C)[C@@H]1COC(c2cccc(C3=N[C@H](C(C)C)CO3)c2)=N1`, the protection from H2O2 cell death was -14.6% (inactive). In the case of `C[C@H](NC(=O)c1nc[nH]c1C(=O)NCC(=O)OC(C)(C)C)C(=O)OCc1ccccc1`, the protection from H2O2 cell death was 41.9% (inactive). Consider `O=C(c1ccncc1)N1CCN(S(=O)(=O)c2cc(C(F)(F)F)cc(C(F)(F)F)c2)CC1`, for which the protection from H2O2 cell death is -1.3% (inactive). With `COc1ccc(C(=O)COC(=O)c2ccc([N+](=O)[O-])s2)cc1OC` the figure was 61.6% (active); with `COc1ccc(Cl)cc1S(=O)(=O)N1CCN(CC(=O)C(C)(C)C)CC1`, -8.8% (inactive). The figure for `CCOc1ccc2[nH]c(=O)c(CN(CCCO)S(=O)(=O)c3ccc(F)cc3)cc2c1` is 18.6% (inactive); for `Cn1c(SCC(=O)N/N=C/c2ccc(O)c(O)c2)nc2ccccc21` it is 70.9% (active). The figure for `O=C(Nc1ccc(Cl)cc1)c1csc([C@H]2C[C@H](O)[C@@H](CO)O2)n1` is -8.3% (inactive). In the case of `Cc1nc2ccccc2n1CC(=O)N/N=C/c1cccs1`, the protection from H2O2 cell death was -3.1% (inactive). With `CC(Oc1ccc(Cl)cc1)C(=O)OCC(=O)Nc1ncc(Cl)cc1Cl` (configuration not stated) the figure was 7.1% (inactive); with `Cc1cc(C)c(C(N)=O)c(Cl)n1`, 0.4% (inactive); with `Cc1cc(C)n(C(=O)c2ccc(C)c(S(=O)(=O)N3CCOCC3)c2)n1`, 15.2% (inactive). As to `OC(c1cc(Cl)cc(Cl)c1)c1ncc(-c2ccccc2C(F)(F)F)[nH]1` (configuration not stated), the protection from H2O2 cell death is -8.9% (inactive). The figure for `O=C1OC[C@@H]2CCCN2C(=O)[C@H](CC(=O)N(CCO)Cc2ccccc2)C/C=C\CC[C@@H]1Cc1ccc(F)cc1` is 2.9% (inactive); for `CC(=O)Nc1cccc(-c2cc(NC=O)c3ncc(-c4ccc(F)c(Cl)c4)n3c2)c1` it is 47.5% (inactive); for `c1ccc(-c2cc(-c3nnc4sc(-c5ccccn5)nn34)[nH]n2)cc1` it is 63.3% (active). With `NC(=O)Cn1c(=O)oc2ccccc21` the figure was 6.1% (inactive). Take `CCOc1cc2c(Cl)ncnc2c(OCC)c1OCC`: the protection from H2O2 cell death is 0.8% (inactive). With `O=C(CN1C(=O)NC2(CCCCCCC2)C1=O)NCc1ccc(F)cc1` the figure was -8.5% (inactive); with `C[C@@H]1Cn2cnc(C(=O)Nc3ccc(CNC(=O)OC(C)(C)C)cc3)c2C(=O)N1`, -12.9% (inactive); with `O=C(COc1ccccc1F)Nc1nc(-c2ccccn2)cs1`, 60% (active). Take `CC(C)(C)OC(=O)C[C@@H]1C/C=C\C[C@@H](CC(=O)N[C@H](CO)Cc2ccccc2)C(=O)NCCOC1=O`: the protection from H2O2 cell death is 12.4% (inactive). Turning to `COc1ccc(N2CCN(C(=O)COc3ccc4c(C)cc(=O)oc4c3)CC2)cc1`, the protection from H2O2 cell death is 19.4% (inactive). For the compound `Cc1ccc(NC(=O)C(C)OC(=O)Cc2c[nH]c3ccccc23)cc1S(=O)(=O)N1CCOCC1` (configuration not stated), the protection from H2O2 cell death is -2.5% (inactive). The figure for `COc1ccc(CNC(=O)C(c2ccc(O)cc2)N(Cc2ccco2)C(=O)c2snc(C(N)=O)c2N)cc1` (configuration not stated) is 49% (inactive). `CCC(C)(C)NC(=O)C(c1ccccn1)N(C(=O)c1csnn1)c1ccccc1` (configuration not stated): the protection from H2O2 cell death is 1.1% (inactive). Turning to `Cc1ccc(-c2csc(NC(=O)Cn3[nH]c(=O)c4ccccc4c3=O)n2)cc1`, the protection from H2O2 cell death was 52% (active). The figure for `CCOC(=O)CSc1nc(N2CCOCC2)c2c(c1C#N)CC(C(C)C)OC2` (configuration not stated) is -4% (inactive); for `CC(=NNC(=S)N1CCCCCC1)c1ccccn1` it is -14.3% (inactive). The figure for `CCCCNc1ccc(C(=O)Nc2cccc(C)n2)cc1[N+](=O)[O-]` is -6% (inactive); for `COc1ccc(C(C(=O)NCc2ccccc2)N(Cc2cccs2)C(=O)c2cnccn2)cc1` (configuration not stated) it is 79.8% (active); for `CCc1nc2ccc(C(=O)NC3CCN(Cc4ccccc4)CC3)cn2c1N(C)CCN1CCOCC1` it is 7% (inactive). Consider `O=C(NN=Cc1ccc2c(c1)CCC2)c1ccccc1O`, for which the protection from H2O2 cell death is -17.8% (inactive). On to `CCn1c(SC(C)C(=O)Nc2ccc(N3CCOCC3)cc2)nnc1-c1ccco1` (configuration not stated), for which the protection from H2O2 cell death is -3.9% (inactive). The figure for `C/C(=N\NC(=O)c1cccc([N+](=O)[O-])c1)c1cccnc1` is 9.5% (inactive).

With `O=S(=O)(Nc1ccccn1)c1cccc(S(=O)(=O)c2ccc(Cl)cc2)c1`, the protection from H2O2 cell death was -4.1% (inactive).

As for `CN(C)c1nc(NN)nc(Nc2ccc(F)cc2)n1`, the protection from H2O2 cell death was -2.7% (inactive). The figure for `Cc1nn(Cc2ccccc2Cl)c(C)c1NC(=O)Cn1nc([N+](=O)[O-])c(Cl)c1C` is 15.4% (inactive); for `COC(=O)c1ccc(CSc2ccc3nnc(-c4ccccc4)n3n2)o1` it is 80.8% (active); for `CCOC(=O)Nc1ccc(S(=O)(=O)N(C)C(C)C)cc1` it is 3.1% (inactive). The figure for `COc1ccc(OC)c(C(O)c2ncc(-c3cccc(C(F)(F)F)c3)[nH]2)c1` (configuration not stated) is -12.4% (inactive); for `COc1ccc2c(c1)C(NS(=O)(=O)OCC(Cl)(Cl)Cl)CCC2` (configuration not stated) it is -4.5% (inactive). With `CCC(=O)Nc1ccccc1C(=O)N1CCN(Cc2ccccc2)CC1` the figure was 5.1% (inactive); with `CCN(CC(=O)Nc1ccc2c(c1)OCO2)S(=O)(=O)c1ccccc1`, -7.6% (inactive).

On to `O=C(CCN1C(=O)C2C3C=CC(C3)C2C1=O)Nc1ccccc1F` (configuration not stated), for which the protection from H2O2 cell death was -1.8% (inactive). The figure for `CN(C)S(=O)(=O)c1ccc(NC(=O)COC(=O)Cn2[nH]c(=O)c3ccccc3c2=O)cc1` is 72.5% (active). Regarding `COc1cccc(N2CC(C(=O)NCc3n[nH]c(=O)c4ccccc34)CC2=O)c1` (configuration not stated), the protection from H2O2 cell death was 50.2% (active).

With `Cc1ccc(S(=O)(=O)NCCC(=O)NNC(=O)C2COc3ccccc3O2)cc1` (configuration not stated), the protection from H2O2 cell death is -3.1% (inactive). As to `Cc1c(C(=O)Nc2ccccc2Cl)oc2ccc(S(=O)(=O)N3CCC4(CC3)OCCO4)cc12`, the protection from H2O2 cell death is 0.9% (inactive). On to `NC(=O)c1ccsc1NC(=O)COC(=O)Cc1n[nH]c(=O)c2ccccc12`, for which the protection from H2O2 cell death is 78.3% (active). With `COc1cccc(/C=C/C(=O)OCC(=O)N2CCN(c3ccccc3)CC2)c1` the figure was 2% (inactive); with `Cc1ccc2nc3c(cc(C(=O)NCCc4ccccc4)c(=N)n3CC3CCCO3)c(=O)n2c1` (configuration not stated), 5.6% (inactive).
